This assay concerns Plasmodium falciparum. The assay is described as follows: GSK_TCMDC: Inhibition of Plasmodium falciparum Dd2 in whole red blood cells, using parasite LDH activity as an index of growth. Test compounds present at 2uM. It counts as functional.
Broadly, the Inhibition is how much of the control response was suppressed. Low values mean little suppression, high ones strong suppression. In the case of `CN1CCN(c2cc(-c3cccc(C(F)(F)F)c3)nc(-c3ccncc3)n2)CC1`, the Inhibition turned out to be 98%.
The compound `O=C(Nc1ccc(OC2CCN(Cc3ccccc3)CC2)c(Cl)c1)c1ccsc1.O=C(O)C(F)(F)F` displayed an Inhibition of 92%.
`CN1CCN(Cc2ccc(OCc3cccc(COc4ccc(CN5CCN(C)CC5)cc4I)c3)c(I)c2)CC1.Cl` had an Inhibition of 69%.
On to `CCOC(=O)N1CCN(CCCCNc2c3ccc(Cl)cc3nc3ccc(OC)cc23)CC1.Cl`, for which the Inhibition came to 98%.
With `Cc1cccc2nc(-c3ccc(-c4cccc(CNCCCNS(C)(=O)=O)c4)cc3)[nH]c12.O=C(O)C(F)(F)F` the figure was 5%; with `COc1ccc2nc(N3CCNCC3)nc(NCCCc3ccccc3)c2c1.Cl`, 43%; with `N#Cc1ccc(C(=O)NC2CCN(CCCCCNC(=O)/C=C/c3ccc(Cl)c(Cl)c3)CC2)cc1`, 1%.
The value for `O=C(Cc1ccc(Cl)cc1)NC1CCN(c2ccnc3cc(Cl)ccc23)C1.O=C(O)C(F)(F)F` (stereo unspecified) was 99%; that for `Cc1nn(-c2cccc(C(F)(F)F)c2)c2sc(C(=O)NC3CCN(C(C)C)CC3)cc12` was 20%.
With `Cc1ccccc1C1CCN(c2ncc(C(=O)NC3CC3)cc2Cl)CC1.O=C(O)C(F)(F)F` the figure was 96%; with `CCN(CC)CCN(Cc1ccc(-c2ccc(C(F)(F)F)cc2)cc1)C(=O)Cn1cc(Cc2cnn(C)c2)c(=O)nc1/C=C/c1ccc(F)cc1.O=C(O)C(O)C(O)C(=O)O`, 91%.
`Cc1cc(N2CC=CCC2)nc(NC(=N)Nc2ccc(Br)cc2)n1` had an Inhibition of 41%.
With `CN1CCN(c2ccc(Nc3ccnc4ccc(-c5ccccc5)cc34)cc2)CC1` the figure was 100%.
With `Cc1cc(-c2ccc(CNC3CCN(C)CC3)cc2)ccc1S(=O)(=O)NCc1ccccc1.O=C(O)C(F)(F)F` the figure was 97%; with `O=C(Nc1cccc(-c2nc3ccccc3[nH]2)c1)c1cccc(NC(=O)c2ccco2)c1`, 45%.
With `Cc1ccc(C(=O)Nc2ccc(Nc3ccnc4cc(-c5ccccn5)ccc34)cc2O)cc1.Cl`, the Inhibition is listed as 100%.
`COc1cc(OC)c2c(C)cc(NCCCN3CCOCC3)nc2c1` gave an Inhibition of 3%.
With `CS(=O)(=O)CCCNCc1ccc(-c2cc3c(Nc4ccc(OCc5ccccc5)cc4)ncnc3cn2)o1` the figure was 16%.
With `O=[N+]([O-])c1cccc(NC(=S)N2CCCN(Cc3ccc(F)cc3F)CC2)c1` the figure was 98%; with `CC(C)Nc1cc(C(=O)N[C@@H](Cc2ccccc2)[C@H](O)CNC(C)(C)c2cccc(C(F)(F)F)c2)cc(N2CCCCS2(=O)=O)c1.O=CO`, 98%.
For the compound `COc1ccc(CNCc2ccc(-c3cccc(-c4nc5cccc(C)c5[nH]4)c3)cc2)cc1.O=C(O)C(F)(F)F`, the Inhibition was 100%.
With `Cc1cc(NCCCN2CCCC2=O)n2c(nc3ccccc32)c1C#N` the figure was 48%; with `Cc1ccccc1C1CCN(c2ccc(C(=O)Nc3ccc(F)cc3)cn2)CC1.O=C(O)C(F)(F)F`, 96%.
Turning to `Cc1ccccc1N1CCN(c2ccc(C(=O)NC3CC3)cn2)CC1.O=C(O)C(F)(F)F`, the Inhibition turned out to be 96%.
Turning to `CC(C)(C)c1ccc(S(=O)(=O)Nc2ccccc2Cn2nc(N3CCNCC3)ccc2=O)cc1.O=C(O)C(F)(F)F`, the Inhibition was determined as 97%.
As for `Cc1[nH]c(C)c(-c2ccc(OCc3cc(F)cc(F)c3)nc2)c(=O)c1Br`, the Inhibition is recorded as 97%.
As to `COc1cc(CN2CCC(N3CCc4cc(NC(=O)c5cc(C)on5)ccc43)C2)ccc1F` (stereo unspecified), the Inhibition is given as 96%.
With `N#Cc1ccc(N(CCOC(=O)c2ccc(Br)s2)Cc2ccccc2C(F)(F)F)cc1C(F)(F)F` the figure was 48%; with `O=C(Nc1ccc(Cl)c(C(F)(F)F)c1)NC1CCN(CCCCCNC(=O)C2CC2c2ccc(Cl)c(Cl)c2)CC1` (stereo unspecified), 41%; with `CN1CCN(S(=O)(=O)c2cccc(Nc3nccc(N(C)c4ccc5c(c4)nc(NC(=O)c4cccs4)n5C)n3)c2)CC1`, 59%.
With `C#CCNC(=O)c1ccc(-c2ccnc(Nc3cccc(CCCN4CCOCC4)c3)n2)s1` the figure was 45%.
The value for `Cc1cccc2nc(-c3ccc(-c4cccc(CN5CCN(c6ccncc6)CC5)c4)cc3)[nH]c12.O=C(O)C(F)(F)F` was 99%.
The compound `C=CCNc1cc(-c2ccccn2)nc(-c2ccccn2)n1` displayed an Inhibition of 79%.
The compound `O=C(Nc1ccc(-c2ccccc2)cc1)Nc1cccc(OCCN2CCCC2)c1.O=C(O)C(F)(F)F` returned an Inhibition of 14%.
On to `Br.Cn1c(=N)n(CC(=O)OCc2ccc(OCc3ccccc3)cc2)c2ccccc21`, for which the Inhibition was 74%.
As to `O=C(Nc1cccc(-c2cccc(-c3nc4cc(C(F)(F)F)ccc4[nH]3)c2)c1)c1cccnc1Cl`, the Inhibition is on record as 58%.

The values above are taken from ChEMBL document CHEMBL1157539, “Thousands of chemical starting points for antimalarial lead identification” (Nature, 2010).
